Data published in PubChem BioAssay (NCI).
Compounds without any hit were thinned out: in the full panel of roughly 79,000, 15% have a hit. Unmarked numbers belong to inactive results. Active and inactive are the calls of the source. Rule as the data show it: active = growth inhibition above about 70%; inactive = the rest.

Experiments:
[1] = NCI Yeast Anticancer Drug Screen. Data for the rad50 strain (AID 155);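 also: 0% = growth of vehicle-only cultures of the same strain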; conditions: S. cerevisiae rad50 strain growth inhibition; at 50.0 µM; stronger effect = higher value
Procedure, shortened: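 Relative growth inhibition (compound vs vehicle) was measured in yeast with a defined repair-gene alteration.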

[2] = NCI Yeast Anticancer Drug Screen. Data for the mec2-1 strain (AID 157); conditions: S. cerevisiae mec2-1 strain, at 50.0 µM, stronger effect = higher value
Procedure, shortened: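 Compounds were applied to mec2-1 yeast cells. Their growth was then compared with that of vehicle-treated cultures to give growth inhibition.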

[3] = NCI Yeast Anticancer Drug Screen. Data for the sgs1 mgt1 strain (AID 161);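 also: 0% = growth of cultures given vehicle only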; conditions: S. cerevisiae sgs1 mgt1 strain, at 50.0 µM, stronger effect = higher value
Procedure, shortened: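 Compounds are added to genetically altered yeast, and growth is compared with cultures given vehicle alone to give percent inhibition.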

[4] = NCI Yeast Anticancer Drug Screen. Data for the cln2 rad14 strain (AID 165);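 also: 0% = growth equal to vehicle treated cultures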; conditions: S. cerevisiae cln2 rad14 strain, at 50.0 µM, stronger effect = higher value
Procedure, shortened: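 Strain: cln2 rad14 yeast, altered in cell cycle control and DNA damage repair. Read-out: growth inhibition vs vehicle.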

[5] = NCI Yeast Anticancer Drug Screen. Data for the bub3 strain (AID 167); conditions: S. cerevisiae bub3 mutant strain, at 50.0 µM, stronger effect = higher value
Procedure, shortened: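 Screening used yeast with an engineered genetic alteration affecting cell cycle control. Compound-exposed cultures were compared with vehicle cultures, and reduced growth was taken as inhibition.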

[6] = NCI Yeast Anticancer Drug Screen. Data for the mlh1 rad18 strain (AID 175); conditions: S. cerevisiae mlh1 rad18 strain growth inhibition; at 50.0 µM; stronger effect = higher value
Procedure, shortened: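 A repair-deficient yeast strain is exposed to test compound, and growth is scored relative to vehicle-treated controls.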

SMILES | growth inhibition [1] | growth inhibition [2] | growth inhibition [3] | growth inhibition [4] | growth inhibition [5] | growth inhibition [6]
COc1cc2cnc3c4ccccc4ccc3c2cc1OC | -48.5% | -18.1% | -1.7% | 4.2% | -2.85% | -9.3%
O=C(CC(c1ccccc1)N1CCCCC1)OCC1CCCO1 (stereo unspecified) | -0.85% | -13.7% | -4.1% | -44.5% | -1.85% | 14.3%
Cc1cc(N=Nc2ccccc2)c2cccnc2c1N | -3.85% | -4.2% | -7.5% | 11.6% | -5.15% | 14.7%
Clc1ccccc1-c1nc(-c2ccncc2)no1 | 23.3% | -14.9% | -25% | 34.1% | 57.6% | 34%
CCCC(=O)Oc1ccc2ccccc2c1 | 7.65% | 23.5% | 1.8% | 14.7% | -1.5% | -33.5%
CCOc1ccccc1NC(=O)C(Br)C(Br)c1ccccc1 (stereo unspecified) | -1.1% | 0.65% | 30.9% | -20.9% | 20.1% | 42.3%
O=S1C2CCC(Br)C1CCC2Br (stereo unspecified) | 7.95% | -6.15% | 23.1% | -5.35% | 5.5% | 12.4%
COC(=O)C(CCCCNC(=O)OCc1ccccc1)NC(=O)c1ccc(N(C)C=O)cc1 (stereo unspecified) | 14.6% | 19.7% | -1.7% | 26.6% | 3.45% | 14.8%
O=C(O)c1ccc2c(c1)Cc1ccccc1-2 | 30.5% | 47.9% | 51.3% | 45.1% | 35.6% | 42%
COc1ccccc1NC(=O)C1=C(C)NC(C)=C(C(=O)Nc2ccccc2OC)C1c1cccc2ccccc12 | 28.4% | -2.35% | -18.2% | 29.4% | 6.65% | 0.5%
O=S(=O)(O)C(O)c1ccncc1 (stereo unspecified) | -38.2% | -41% | -6.15% | -1.8% | -4.25% | -22.7%
ClC1CC2CCC1C2 (stereo unspecified) | 26.9% | -20.8% | 8.45% | 7.75% | -8.3% | 9.1%
C/C(=N\Nc1ccccc1)c1sc(-c2nc(C)c(/C(C)=N/Nc3ccccc3)s2)nc1C | 24.3% | -3.2% | 14.3% | -29% | 17.6% | 25.2%
CN(C)c1ncnc2c1cnn2-c1ccccc1 | -4.45% | -4.35% | 0.2% | -40.8% | -0.25% | -3.15%
CCCOC(=O)CC(=O)OCC | 6% | 17.2% | -4.95% | -11.8% | -7.15% | -17.4%
O=C(c1ccncc1)n1nc(-c2ccccc2)c(N=Nc2ccccc2[N+](=O)[O-])c1-c1ccccc1 | -1.75% | -16.8% | -9.3% | 1.65% | 30.3% | 1%
C=CCNC(=S)NN(C)C | -42% | -16% | -16.9% | -51.5% | -28.2% | -16.4%
COc1ccc(C(C)=C2C=C(C(C)(C)C)C(=O)C(C(C)(C)C)=C2)cc1 | -26.6% | -16.2% | -17.4% | 34.2% | 1.35% | -17.4%
CCc1nc2c(N)ncnc2o1 | -1.45% | -1.5% | -3.3% | -37.3% | -19.8% | 11.4%
CCCOC(C)OCCC#CCC(C)OC(=O)CC(Cl)(Cl)Cl (stereo unspecified) | -13.8% | -21.4% | 10.7% | -5.35% | -16.1% | -9.35%
CCOc1ccccc1NC(=O)c1ccc(Cl)cc1 | -9.8% | 18% | -6.75% | 5.35% | 14.3% | -4.6%

SMILES | growth inhibition [1] | growth inhibition [2] | growth inhibition [3] | growth inhibition [4] | growth inhibition [5] | growth inhibition [6]
CC1OC(OC2C(Oc3cc(O)c4c(=O)cc(-c5ccc(O)cc5)oc4c3)OC(CO)C(O)C2O)C(O)C(O)C1O (stereo unspecified) | -6.15% | 5.75% | -14.2% | -19.9% | 6.35% | -7.65%
COc1ccc2c(c1)CCc1c(C(C)=O)c3ccccc3n1C2 | 19.8% | -13.3% | 46.4% | 15.2% | 47.1% | 2.15%
CCOC(=O)C(/C=N\c1[nH]ncc1C#N)=C(/C(=O)OCC)c1ccc(O)cc1 | 4.55% | 5.9% | -13.7% | -21.2% | -3% | 15.4%
CSc1ccc(C(=C=C=C(c2ccc(SC)s2)c2ccc(SC)s2)c2ccc(SC)s2)s1 | 38.7% | -19.8% | 2.85% | -24.2% | -31.9% | -2.1%
COC1=C(OC)C(=O)C(Sc2ccc3ccccc3c2)=C(Cl)C1=O | 95.2% (active) | 94.2% (active) | 93.8% (active) | 94.4% (active) | 91.7% (active) | 91.1% (active)
O=C(c1ccc(Cl)cc1)C1C(c2ccccc2)C1[N+](=O)[O-] (stereo unspecified) | 11.2% | -11.2% | -3.2% | -28.9% | 16.4% | 31%
Cc1c(C(=O)OCCCl)c(=O)n(-c2ccccc2)n1C | -43.4% | -56.2% | 4.7% | 19.6% | -33.5% | -0.55%
Nc1nnc(-c2ccc(Nc3nc4ccccc4[nH]3)c([N+](=O)[O-])c2)s1 | 7% | 1.4% | 27.7% | 15.3% | 3.15% | 14.1%
C=CCOc1ccc(N)c([N+](=O)[O-])c1 | 42.1% | 41.5% | 23.3% | 14.1% | 36.7% | 2.85%
Nc1nc2c([nH]c(=O)n2C2OC(CO)C(O)C2O)c(=O)n1N (stereo unspecified) | 16.1% | 6.2% | 18.8% | -13% | 9.95% | 5.2%
Cc1cc(NC(=O)NC(=O)c2ccccc2N(C)C)ccc1Oc1ncc(Br)cn1 | -14.6% | -13.8% | -13.3% | 12.2% | -3.4% | -4.45%
CC1CN(C(=O)C2CCCN(CCc3ccccc3)C2)CC(C)O1 (stereo unspecified) | 25.4% | 2.65% | 52.7% | 14.8% | 2% | 22.7%
COc1cc([C@@H]2c3cc4c(cc3[C@H](O)[C@H]3COC(=O)[C@@H]23)OCO4)cc(OC)c1OC | 2.55% | 4.2% | 1.2% | 5.7% | 7.15% | 16.2%
CCC(O)(c1ccc(OC)cc1)C(c1ccc(OCc2ccccc2)cc1)c1ccc(OCc2ccccc2)cc1 (stereo unspecified) | 18.9% | -22.2% | 5.5% | 10.8% | -10.1% | -12.9%
Cc1[nH]n(C(N)=S)c(=O)c1N=Nc1c(Cl)cccc1Cl | 55.4% | 14.9% | 63.2% | -37.4% | 11.9% | 51%
C(=N\NC1=NCCCCN1)/c1ccc2ccccc2c1 | 14.1% | -1.75% | -32% | -34.6% | -2.35% | 7.6%
O=C(Nc1cc(Cl)c(Cl)cc1Cl)Nc1cc(Cl)ccc1Oc1ccc(Cl)cc1S(=O)(=O)O | 98% (active) | 99.3% (active) | 99.2% (active) | 98.5% (active) | 98.8% (active) | 98.7% (active)
COc1cccc(C2c3cc4c(cc3OC(C)(OC)C2C)OCO4)c1 (stereo unspecified) | 19.8% | 22.8% | 21.4% | -83.6% | 4.25% | 15.8%
CC1CCC(=O)N1c1ccc(N)cc1 (stereo unspecified) | -19% | -15.5% | -15.2% | 11.2% | -23.3% | 10.1%
OC(CNc1ccc(Cl)nn1)c1ccccc1 (stereo unspecified) | -3.35% | -10.3% | 21% | 13.4% | 9.7% | -15.2%
